Experimental data reported in PubChem BioAssay (Tox21).
Records with an inconclusive call do not appear. The source made the active and inactive calls. Unless noted, calls follow the shape of the dose curve; as a rule, active = well fitted curve in the direction sought with a large enough effect in the repeat runs; inconclusive = weak or mixed curves; inactive = no such curve, though single readings can be large; an effect the other way counts as inactive or inconclusive.

Legend:
[1] = qHTS assay to identify small molecule agonists of the RXR signaling pathway - cell viability counter screen (AID 1159529); also: nearly all actives have a fitted effect of over 50% in size
Procedure, shortened: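 Counter screen: CellTiter-Glo luminescence. Cells: RXR-alpha-UAS-bla HEK 293T. Medium: 2% charcoal-stripped FBS. Treatment: 16 h, 37 C. Reagent incubation: 30 min, RT.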

[2] = qHTS assay to identify small molecule antagonists of the retinoid acid receptor (RAR) signaling pathway - cell viability counter screen (AID 1159551); also: nearly all actives have a fitted effect of over 35% in size
Procedure, shortened: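 Cytotoxicity counter screen: ATP content quantified by CellTiter-Glo luminescence in C3RL4 cells treated 6 hr at 37 C with compound and retinol (1 uM final). Cells plated at 1,000/well and cultured overnight before dosing.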

[3] = qHTS assay to identify small molecule antagonists of the retinoic acid receptor (RAR) signaling pathway (AID 1159552; also: nearly all actives have a fitted effect of over 50% in size)
Procedure, shortened: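 Antagonism of retinol-induced RARE reporter activity was measured in C3RL4 cells. Exposure to compounds and 1 uM final retinol lasted 6 hr at 37 C, with luminescence as endpoint.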

[4] = qHTS assay to identify small molecule agonists of the retinoic acid receptor (RAR) signaling pathway (AID 1159553)
Procedure, shortened: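 Luminescence was measured 30 min after luciferase reagent addition at room temperature. Before that, C3RL4 reporter cells (1,000 per well, plated overnight) were treated with compound for 6 hr at 37 C and 5% CO2.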

[5] = qHTS assay to identify small molecule antagonists of the estrogen related receptor (ERR) signaling pathway from Tox21 library - cell viability counter screen (AID 1224834); also: nearly all actives have a fitted effect of over 30% in size
Procedure, shortened: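 CellTiter-Fluor fluorescence, read after 30 min at 37 C, measures viability of ERR cells. Cells plated at 2,000/well and incubated 6 h before pin-tool compound addition, then exposed 17.5 hours at 37 C.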

[6] = qHTS assay to identify small molecule antagonists of the constitutive androstane receptor (CAR) signaling pathway - cell viability counter screen (AID 1224837); also: nearly all actives have a fitted effect of over 45% in size
Procedure, shortened: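 Cytotoxicity counter-screen: CellTiter-Fluor fluorescence after 23 h compound exposure (15-point qHTS) in double-stable HepG2-CYP2B6-hCAR cells, with 50 nM CITCO added.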

[7] = biological target: Nuclear receptor subfamily 1 group I member 3 (Homo sapiens) (UniProt Q14994); assay: qHTS assay to identify small molecule antagonists of the constitutive androstane receptor (CAR) signaling pathway (AID 1224838);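 also: HepG2 cells stably expressing hCAR with CYP2B6 luciferase reporter stimulated by CITCO; nearly all actives have a fitted effect of over 40% in size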
Chain of Nuclear receptor subfamily 1 group I member 3 (Homo sapiens) (Q14994 whole entry, looked up): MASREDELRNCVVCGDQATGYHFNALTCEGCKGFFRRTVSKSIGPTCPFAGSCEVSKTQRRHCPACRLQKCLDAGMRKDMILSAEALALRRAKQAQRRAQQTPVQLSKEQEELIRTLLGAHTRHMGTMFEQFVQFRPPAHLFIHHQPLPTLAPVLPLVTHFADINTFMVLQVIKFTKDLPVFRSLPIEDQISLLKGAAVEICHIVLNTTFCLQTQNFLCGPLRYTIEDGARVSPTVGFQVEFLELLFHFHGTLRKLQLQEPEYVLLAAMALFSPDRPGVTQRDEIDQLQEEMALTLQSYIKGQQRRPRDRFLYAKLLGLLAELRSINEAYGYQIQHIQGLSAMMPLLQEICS
Procedure, shortened: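 Antagonism measured as luciferase signal (ONE-Glo, 30 min, room temperature) in CAR-stimulated cells: HepG2-CYP2B6-hCAR double-stable line exposed 24 hr at 37 C to compound in a 15-point series plus 50 nM CITCO.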

[8] = qHTS assay to identify small molecule antagonists of the estrogen related receptor signaling pathway with the pleiotropic PPARgamma coactivator (PGC) from Tox21 10K library (AID 1224841; call rule not given here; also: actives are mostly falling curves and most rising ones were filed inactive; nearly all actives have a fitted effect of over 50% in size)
Procedure, shortened: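 Luminescence (One-Glo, 30 min at room temperature) after 18 h compound treatment at 37 C of PGC/ERR reporter cells plated at 2,000 cells/well and settled 6 h beforehand.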

[9] = qHTS assay to identify small molecule agonists of the estrogen related receptor signaling pathway with the pleiotropic PPARgamma coactivator (PGC) from Tox21 10K library (AID 1224842); also: nearly all actives have a fitted effect of over 15% in size
Procedure, shortened: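 PGC/ERR reporter cells (NTP line) were seeded 2,000 per well, rested 6 h at 37 C/5% CO2, then pin-dosed with compounds in DMSO for 18 h at 37 C; luciferase read by One-Glo luminescence after 30 min at room temperature.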

[10] = biological target: Thyrotropin receptor (Homo sapiens) (UniProt P16473); assay: qHTS assay to identify small molecule agonists of the thyroid stimulating hormone receptor (TSHR) signaling pathway (AID 1224843; calls by dose curve; also: nearly all actives have a fitted effect of over 45% in size)
Chain of Thyrotropin receptor (Homo sapiens) (P16473 whole entry, looked up): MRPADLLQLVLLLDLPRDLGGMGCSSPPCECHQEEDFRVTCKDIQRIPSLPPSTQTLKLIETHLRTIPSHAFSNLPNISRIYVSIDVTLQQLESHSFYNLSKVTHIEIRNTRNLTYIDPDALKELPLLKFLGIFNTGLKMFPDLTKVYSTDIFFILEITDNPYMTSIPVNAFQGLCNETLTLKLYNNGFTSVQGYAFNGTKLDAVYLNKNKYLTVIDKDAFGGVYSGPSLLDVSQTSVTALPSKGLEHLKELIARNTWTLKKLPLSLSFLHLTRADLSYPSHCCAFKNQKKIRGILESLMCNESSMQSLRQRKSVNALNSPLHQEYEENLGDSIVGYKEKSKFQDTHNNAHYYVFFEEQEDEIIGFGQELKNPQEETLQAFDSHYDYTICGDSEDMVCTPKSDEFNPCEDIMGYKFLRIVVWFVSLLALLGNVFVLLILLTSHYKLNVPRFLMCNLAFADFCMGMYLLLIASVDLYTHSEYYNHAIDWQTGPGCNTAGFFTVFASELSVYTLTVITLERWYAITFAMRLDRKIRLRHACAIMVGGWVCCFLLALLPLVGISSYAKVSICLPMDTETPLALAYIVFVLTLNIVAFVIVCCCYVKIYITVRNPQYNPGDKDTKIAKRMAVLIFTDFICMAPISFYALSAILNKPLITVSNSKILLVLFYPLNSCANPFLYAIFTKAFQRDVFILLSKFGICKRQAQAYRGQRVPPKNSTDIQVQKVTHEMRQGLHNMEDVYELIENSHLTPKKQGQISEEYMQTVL
Procedure, shortened: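 Compounds are titrated over 15 concentrations, in triplicate, onto TSHR-HEK293 cells seeded at 800/well. Plates sit 30 min at room temperature before cAMP-d2 and anti-cAMP cryptate are added; signal is read after a further hour.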

[11] = qHTS assay to identify small molecule antagonists of the estrogen related receptor signaling pathway with the pleiotropic PPARgamma coactivator (PGC) cell viability counter screen (AID 1224822)
Procedure, shortened: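 Viability counter-screen read by fluorescence intensity after 30 min with CellTiter-Fluor at 37 C; PGC/ERR reporter cells were exposed to compounds for 17.5 h at 37 C following a 6 h preincubation.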

[12] = qHTS assay to identify small molecule agonists of the constitutive androstane receptor (CAR) signaling pathway - cell viability counter screen (AID 1224836); also: nearly all actives have a fitted effect of over 45% in size
Procedure, shortened: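 Double-stable HepG2 hepatoma cells (hCAR plus CYP2B6-2.2kb) are treated for 23 h at 37 C with test compounds in 15-point concentration series. PK11195 at 0.75 uM final is co-added. Cell viability is quantified by CellTiter-Fluor.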

[13] = biological target: Nuclear receptor subfamily 1 group I member 3 (Homo sapiens) (UniProt Q14994); assay: qHTS assay to identify small molecule agonists of the constitutive androstane receptor (CAR) signaling pathway (AID 1224839); also: nearly all actives have a fitted effect of over 15% in size
Procedure, shortened: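 Readout: firefly luciferase luminescence via ONE-Glo. System: HepG2 double-stable for hCAR and CYP2B6-2.2kb. Conditions: 15-point compound titration, PK11195 at 0.75 uM final, 24 h incubation.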

[14] = qHTS assay to identify small molecule antagonists of the estrogen related receptor signaling pathway with the pleiotropic PPARgamma coactivator (PGC) from Tox21 10K library - cell viability counter screen (AID 1224840; active = well fitted cell-killing curve with a large enough effect in the repeat runs, not every such curve was filed as active; also: nearly all actives have a fitted effect of over 40% in size)
Procedure, shortened: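 Counter-screen for cytotoxicity: after 17.5 h compound exposure at 37 C, CellTiter-Fluor reagent added to PGC/ERR cells for 30 min and fluorescence read. Cells were seeded at 2,000 per well 6 h before dosing.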

[15] = biological target: Luciferin 4-monooxygenase (Photinus pyralis) (UniProt P08659); assay: qHTS assay to identify small molecule inhibitors of firefly luciferase (AID 1224835); also: nearly all actives have a fitted effect of over 25% in size
Chain of Luciferin 4-monooxygenase (Photinus pyralis) (P08659 whole entry, looked up): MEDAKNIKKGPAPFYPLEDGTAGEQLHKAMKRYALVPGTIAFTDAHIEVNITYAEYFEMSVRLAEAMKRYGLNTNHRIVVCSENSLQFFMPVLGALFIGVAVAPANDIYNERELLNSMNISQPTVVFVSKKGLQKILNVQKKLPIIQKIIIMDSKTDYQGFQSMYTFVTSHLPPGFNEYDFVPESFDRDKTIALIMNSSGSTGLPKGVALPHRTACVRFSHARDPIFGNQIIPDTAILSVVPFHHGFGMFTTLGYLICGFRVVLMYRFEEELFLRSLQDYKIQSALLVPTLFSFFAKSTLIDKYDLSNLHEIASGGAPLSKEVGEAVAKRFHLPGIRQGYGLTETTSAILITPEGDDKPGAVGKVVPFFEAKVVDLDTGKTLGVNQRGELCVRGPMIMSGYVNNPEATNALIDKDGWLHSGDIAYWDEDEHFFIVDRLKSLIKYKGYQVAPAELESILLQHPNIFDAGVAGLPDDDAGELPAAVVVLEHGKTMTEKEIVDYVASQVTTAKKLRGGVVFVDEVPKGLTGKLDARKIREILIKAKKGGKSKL
Procedure, shortened: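 Quantitative HTS format; KM concentrations of both substrates. Purified P. pyralis FLuc activity quantified from luminescence images.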

Measured: Potency
Potency is read from the fitted curve at half-maximal effect.

COc1ccc(C(=O)/C(Br)=C\C(=O)O)cc1
active: [4] 27.3 µM | [5] 54.5 µM | [9] 24.3 µM
inactive: [1] | [2] | [3] | [6] | [7] | [8] | [10]

CCN(CC)CCNC(=O)c1c(C)[nH]c(/C=C2\C(=O)Nc3ccc(F)cc32)c1C
active: [1] 7.56 µM | [2] 33.5 µM | [3] 26.6 µM | [11] 8.74 µM | [5] 10.6 µM | [12] 10.6 µM | [6] 10.6 µM | [7] 10.6 µM | [14] 29.8 µM
inactive: [13]

Cc1cc(O)c(C(C)(C)C)cc1Sc1cc(C(C)(C)C)c(O)cc1C
active: [1] 12.3 µM | [2] 61 µM | [5] 30.6 µM | [12] 48.5 µM | [6] 54.4 µM | [7] 21.6 µM | [14] 30.6 µM | [8] 21.6 µM | [10] 9.67 µM
inactive: [3] | [15] | [13] | [9]

O=C1C=CC(=O)N1c1ccc(Cc2ccc(N3C(=O)C=CC3=O)cc2)cc1
inactive: [13]
active: [1] 17.4 µM | [2] 61.1 µM | [3] 13.7 µM | [5] 30.6 µM | [15] 15.9 µM | [12] 54.5 µM | [14] 27.3 µM

O=C(Nc1cccc([N+](=O)[O-])c1)c1cc2ccccc2cc1O
inactive: [1] | [2] | [3] | [9] | [10]
active: [4] 0.969 µM | [5] 4.33 µM | [15] 1.59 µM | [6] 9.69 µM | [13] 2.43 µM | [14] 3.86 µM

C[n+]1ccn(Cc2ccccc2)c1
inactive: [1] | [2] | [3] | [4] | [5] | [15] | [14] | [8] | [9] | [10]

CCCN(CCC)c1c([N+](=O)[O-])cc(C(F)(F)F)c(N)c1[N+](=O)[O-]
inactive: [15] | [9]
active: [1] 13.8 µM | [2] 60.9 µM | [3] 30.5 µM | [5] 48.4 µM | [6] 68.4 µM | [13] 13.6 µM | [14] 43.1 µM | [8] 38.5 µM | [10] 6.09 µM

[Cl][Bi]([Cl])([c]1ccccc1)([c]1ccccc1)[c]1ccccc1
active: [1] 2.74 µM | [2] 54.2 µM | [3] 3.83 µM | [5] 13.6 µM | [15] 12.6 µM | [12] 21.6 µM | [6] 19.2 µM | [7] 12.1 µM | [10] 2.16 µM
inactive: [13]

C=C(C)C(=O)OCC[N+](C)(C)C
inactive: [1] | [2] | [3] | [4] | [5] | [15] | [12] | [6] | [10]
